Only some compounds are listed: those with a hit (about 2.5% of all), similar ones and a draw of the others.
KLF5 inhibitor – suppresses KLF5 promoter-driven expression | 290,000 compounds, 0.23% hits | DLD-1 KLF5 promoter-luciferase reporter, luminescence | inhibition, % at 5 µM;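 active means inhibition above a per-plate limit of that plate's mean compound inhibition plus 3 SD, cut at about 60% in these data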;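 further: 0% = DMSO wells and 100% = LY294002 at 200 µM; higher means less KLF5 promoter-driven luciferase light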
Jurkat NFkB inh – lowers PMA/ionomycin-induced NF-kB signal in Jurkat cells; PMA/ionomycin-induced NF-kB luciferase reporter, luminescence; inhibition, % at 4 µM; 330,000 compounds, 0.53% hits; AID 435003; in the data active means inhibition above about 50%
TMEM16A act – activates or potentiates the mouse TMEM16A chloride channel; Q8BHY3; HEK293 TMEM16A/YFP-H148Q/I152L, iodide quench fluorescence; active compounds read low; B-score at 10 µM; 340,000 compounds, 0.3% hits;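 active means fluorescence-ratio B-score plate-corrected deviation score at least 3 library SD below zero, with starting fluorescence score within 5 deviations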;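 further: channel opened by trigger with iodide after compound preincubation; score built on the fluorescence ratio of max minus min over baseline; more negative score means more quench and so TMEM16A activation or potentiation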
Target sequence (Q8BHY3 whole entry, looked up): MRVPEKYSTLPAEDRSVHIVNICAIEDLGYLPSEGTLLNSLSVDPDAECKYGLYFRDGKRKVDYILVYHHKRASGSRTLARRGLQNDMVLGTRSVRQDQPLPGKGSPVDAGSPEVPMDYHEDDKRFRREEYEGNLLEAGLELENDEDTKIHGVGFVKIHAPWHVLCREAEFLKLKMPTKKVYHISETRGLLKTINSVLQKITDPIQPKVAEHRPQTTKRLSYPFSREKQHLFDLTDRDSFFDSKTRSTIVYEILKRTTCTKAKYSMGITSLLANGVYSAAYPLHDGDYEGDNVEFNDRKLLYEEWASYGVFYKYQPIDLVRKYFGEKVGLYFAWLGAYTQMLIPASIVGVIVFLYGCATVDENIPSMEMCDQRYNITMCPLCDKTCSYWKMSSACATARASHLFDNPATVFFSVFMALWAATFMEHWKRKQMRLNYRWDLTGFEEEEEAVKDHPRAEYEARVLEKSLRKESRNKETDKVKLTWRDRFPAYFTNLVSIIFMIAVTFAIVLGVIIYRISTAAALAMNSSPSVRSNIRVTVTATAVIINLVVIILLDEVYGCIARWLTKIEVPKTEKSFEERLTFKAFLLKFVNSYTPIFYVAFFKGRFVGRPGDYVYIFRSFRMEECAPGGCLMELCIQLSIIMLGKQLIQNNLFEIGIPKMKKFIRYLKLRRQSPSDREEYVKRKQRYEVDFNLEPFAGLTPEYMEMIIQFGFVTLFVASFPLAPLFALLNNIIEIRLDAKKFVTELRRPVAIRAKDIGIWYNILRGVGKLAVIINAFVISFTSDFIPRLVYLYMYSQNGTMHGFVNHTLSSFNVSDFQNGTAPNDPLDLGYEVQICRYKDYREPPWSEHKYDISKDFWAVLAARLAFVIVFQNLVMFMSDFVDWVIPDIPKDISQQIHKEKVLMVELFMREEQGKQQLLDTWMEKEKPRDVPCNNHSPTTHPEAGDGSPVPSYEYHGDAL
aSyn UTR inh – MLPCN primary screen, SNCA 5' untranslated region; 300,000 compounds, 0.82% hits; inhibition, % (tested at 7.5 µM); AID 1813; alpha-synuclein 5'UTR reporter, inhibitor activity; in the data active means inhibition above about 60%;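 further: H4 neuroglioblastoma cells stably carrying SNCA 5'UTR luciferase fusion; 0% = DMSO wells and 100% = positive control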
697 NFkB inh – lowers PMA/ionomycin-induced NF-kB signal in 697 B cells | 697 B-cell NF-kB luciferase reporter, 16 h | inhibition, % at 4 µM | 330,000 compounds, 0.33% hits | AID 435022; in the data active means inhibition above about 35%
ANO1 block – mouse TMEM16A channel inhibition, primary screen | Q8BHY3 | HEK293 TMEM16A/YFP iodide influx fluorescence, ionomycin | normalized B-score (activity score, 25-100; higher = stronger inhibition) at 10 µM | 310,000 compounds, 1.2% hits | AID 588511;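 active means ratio plate-corrected score three or more library SD toward inhibition, starting fluorescence score within five deviations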;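 further: score derived from kinetic fluorescence span divided by baseline fluorescence per well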
Jurkat NFkB conf – inhibitors of the PMA/ionomycin-induced NF-kB reporter in Jurkat cells, retest; shares compounds with Jurkat NFkB inh; Jurkat NF-kB luciferase, 16 h; inhibition, % at 4 µM; 2,700 compounds, 27% hits; AID 435020;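 active means inhibition reaching about 45% at 4 µM in either replicate, limit read from the data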;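 further: plate controls were PMA/ionomycin stimulated DMSO wells for no effect and unstimulated DMSO wells for full effect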
Active calls of the source: *; i = inactive; ? = inconclusive; . = not tested or not shown.

SMILES	KLF5 inhibitor	Jurkat NFkB inh	TMEM16A act	aSyn UTR inh	697 NFkB inh	ANO1 block	Jurkat NFkB conf
CCOC(=O)c1sc2nc3c(cc2c1N)COC(C)(CC)C3 (configuration not stated)	-204.4	-212.2	i	-51.9	-192.2	i	-110.2
CCN(CC)c1ccc(/C=N/NC(=O)c2ccc3nc[nH]c3c2)c(O)c1	17.6	54.5*	i	92.6*	-17.6	i	5.9
CC(C)(C)[C@H](N)C(=O)N[C@H]1CCC2C3CC=C4C[C@@H](O)CC[C@]4(C)C3CC[C@@]21C (some centres not stated)	.	61.4*	i	.	8.3	.	37.2
O=C(COc1ccc2ccccc2c1Br)N1CCCCC1	-1.9	-45.0	i	-61.4	-54.3	i	.
NC(=O)c1sc2nc3c(cc2c1N)CCC3	-21.4	-25.5	i	-53.1	-20.2	i	.
Nc1nc(=S)c2ncn(C3OC(CO)CC3O)c2[nH]1 (configuration not stated)	.	.	i	.	.	.	.
CC(CNc1ccccc1O)C(=O)O (configuration not stated)	-1.0	-1.9	i	11.8	13.4	i	.
Cn1c(=O)c2c([nH]c(=O)n2C)n(Cc2ccccc2)c1=O	.	4.4	i	-11.8	3.8	i	.
CCOC(=O)c1sc(=NC(=O)c2ccc(Cl)s2)n(C)c1C	-9.3	-206.1	i	-194.3	-153.4	i	-83.0
CC1(C)CC2CC(C)(CN2S(=O)(=O)c2ccc(C(=O)Nc3ccc(Cl)c(S(=O)(=O)N4CCOCC4)c3)cc2)C1 (configuration not stated)	4.0	48.8	i	34.6	4.9	i	.
O=S(=O)(c1ccc(N2CCN(CCO)CC2)nc1)N1CCOCC1	.	-2.0	i	-1.1	-5.6	i	.
CCOC(=O)c1c(C)[nH]c(C)c1C(=O)COC(=O)Cc1n[nH]c(=O)c2ccccc12	.	-4.4	i	.	9.6	.	.
CCCC(=NCCc1c(C)[nH]c2ccccc12)C1=C(O)CC(c2ccccc2)CC1=O (configuration not stated)	-10.3	54.0*	i	86.5*	-61.4	i	15.2
CN(C)NC1=CC(=[N+]2CCCC2)CC(C)(C)C1	-21.9	-0.6	i	-23.2	-4.8	i	.
COc1ccc(C(=O)N2CCN(c3ccc([N+](=O)[O-])c(NCCc4ccc(OC)c(OC)c4)c3)CC2)cc1	-20.2	73.4*	i	16.5	15.3	i	75.2*
Cc1ccc(OCCCNCCO)c(Br)c1	-70.0	80.7*	i	9.4	-8.0	i	35.0
C[C@@H](NC(=O)[C@@H]1Cc2ccccc2CN1C(=O)OC(C)(C)C)C(=O)NCC1CCCO1 (some centres not stated)	-4.4	-3.1	i	-4.3	3.2	i	.
CC(NC(=O)c1cc2c(=O)n(C)c3ccccc3c2n1C)c1ccc2c(c1)OCCO2 (configuration not stated)	14.9	0.5	i	2.6	16.6	i	.
CNC[C@@H](Cc1ccccc1)NC[C@@H](CC1CCCCC1)NCCCc1ccccc1	-18.1	91.3*	i	124.9*	21.7	i	23.5
O=C(NNS(=O)(=O)c1ccc(F)cc1)c1ccccc1F	-39.5	-0.8	i	-4.4	0.0	i	.
O=C(O)CCC(=O)Nc1ccc(N=Nc2ccccc2)cc1	-14.7	.	i	12.1	.	.	.
COc1cccc(Oc2cn[nH]c2-c2ccc(O)cc2O)c1	19.0	-0.6	i	-23.7	1.6	i	.
CCOC(=O)C1(Cc2ccccc2C)CCCN(S(=O)(=O)CC)C1 (configuration not stated)	-11.7	4.3	i	-2.4	3.2	i	.
Cn1c(C(=O)Nc2ccc3c(c2)OCCO3)cc2sccc21	-128.3	-190.5	i	-86.6	-194.8	i	-103.8
COc1ccc(O[C@H]2C=C[C@@H](c3ccccc3)O[C@@H]2COC(=O)CC/C(C)=N/O[C@@H](C)c2cc(-c3c(C)cc(C)cc3C)no2)cc1	-0.4	1.1	.	9.7	18.9	.	.
SMILES	KLF5 inhibitor	Jurkat NFkB inh	TMEM16A act	aSyn UTR inh	697 NFkB inh	ANO1 block	Jurkat NFkB conf
Cc1cccc(NC(=S)NNc2cccc(Cl)c2)c1	-3.3	-27.4	i	1.9	-10.9	i	.
COc1ccc(/C=C2/C(=O)N(c3ccccc3)N=C2C)cc1	.	10.8	i	?	-14.2	i	.
COc1ccc(S(=O)(=O)Cc2ccc(C(=O)N3CCN(c4cccc(C)c4)C(C)C3)o2)cc1 (configuration not stated)	3.0	60.6*	i	39.4	-49.3	i	20.8
O=C1N=C(N2CCCCC2)S/C1=C\c1ccccc1F	-137.5	-37.6	i	-143.0	-36.4	i	.
O=C1CN(C(=O)c2cccc(Br)c2)c2ccccc2N1	4.3	52.0*	i	-84.6	-39.4	i	16.1
C/C(=N\NC(=O)CNC(=O)c1ccc(F)cc1)c1ccco1	-6.4	-2.8	i	-0.2	-16.7	i	.
O=C(CCNS(=O)(=O)/C=C/c1ccccc1)NCCc1c[nH]c2ccccc12	6.6	-12.3	i	7.3	14.9	i	.
Cn1c(=O)c2[nH]c(Cc3ccsc3)nc2n(C)c1=O	.	.	i	.	.	.	.
Cc1cccc(NC(=O)c2ccc(Cl)c(S(=O)(=O)N3CCc4ccccc43)c2)n1	.	-15.6	i	.	-15.5	.	.
O=C(/C=C/c1ccc(Cl)cc1)NC(=S)NN1CCCCC1c1cccnc1 (configuration not stated)	-17.7	3.8	.	-8.3	-3.3	i	.
Cc1oc2c(c1C(=O)NCc1cccnc1)C(=O)c1ccccc1C2=O	-16.7	88.2*	.	106.6*	28.9	i	84.5*
CCOC(=O)C1CCN(C(=O)c2ccc(S(=O)(=O)Nc3ccccc3Cl)cc2)CC1	.	9.5	i	.	-7.5	.	.
COc1ccc(-c2csc(Nc3ccccc3)n2)cc1	-215.7	-196.5	i	-150.4	-171.6	i	-81.7
COC(=O)c1sc(NC(=O)c2cccc([N+](=O)[O-])c2)c(C(N)=O)c1C	-50.1	2.6	i	28.0	12.7	i	.
N#CCC(=O)N/N=C/c1ccc(N2N=C(c3ccccc3)CC2c2ccccc2)cc1 (configuration not stated)	-5.7	7.1	i	10.9	-8.9	i	.
N#CC(=C(O)COC(=O)CCC1CCCCC1)c1nc2ccccc2[nH]1	.	.	i	.	.	.	.
O=c1c2ccccc2oc2ccc(Oc3ccccc3)cc12	-185.3	-159.7	i	-122.5	-223.7	i	-121.2
O=C(COc1ccc2c(-c3ccccc3)cc(=O)oc2c1)NCc1ccccn1	-12.3	-11.2	i	23.0	24.3	i	.
COc1ccc(N(CC(=O)NCc2ccc(C)cc2)S(=O)(=O)c2c(C)[nH]c(=O)[nH]c2=O)cc1	-17.8	1.5	i	-8.5	4.7	i	.
Cc1ccc(S(=O)(=O)/N=C2\C=C(Nc3ccc(O)cc3)C(=O)c3ccccc32)cc1	.	64.3*	i	.	18.9	.	99.3*
COc1ccc(CN2CCC(C(=O)Nc3ccc(Oc4cccnc4)cc3)CC2)c(C)c1C	-3.3	54.2*	i	36.8	-40.6	i	31.4

Assay outcomes as filed in PubChem BioAssay.
